Rows were chosen to be rich in hits. Some 13% of all compounds tested hit in one or more screens of this group.
USP30 block = blocks human USP30 ubiquitin-rhodamine cleavage. purified USP30, Ub-rhodamine cleavage fluorescence. 47,000 tested, 5.3% active. inhibition, % at 25 µM. Q70CQ3
Target sequence (Q70CQ3 whole entry, looked up): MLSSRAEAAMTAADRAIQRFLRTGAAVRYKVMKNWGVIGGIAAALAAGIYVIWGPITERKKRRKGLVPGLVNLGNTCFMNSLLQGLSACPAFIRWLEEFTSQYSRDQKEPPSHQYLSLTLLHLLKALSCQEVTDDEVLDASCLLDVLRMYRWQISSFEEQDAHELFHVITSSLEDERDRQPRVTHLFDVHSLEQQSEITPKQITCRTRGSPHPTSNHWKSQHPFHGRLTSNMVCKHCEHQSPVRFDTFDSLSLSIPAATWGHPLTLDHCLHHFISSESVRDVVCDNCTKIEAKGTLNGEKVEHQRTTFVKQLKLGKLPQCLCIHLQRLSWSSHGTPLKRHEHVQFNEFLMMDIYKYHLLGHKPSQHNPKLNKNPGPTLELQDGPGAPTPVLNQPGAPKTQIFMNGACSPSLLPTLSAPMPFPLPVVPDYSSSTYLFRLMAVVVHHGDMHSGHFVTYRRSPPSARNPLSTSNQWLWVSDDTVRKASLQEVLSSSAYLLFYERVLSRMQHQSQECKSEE
USP10 inh = inhibitors of human USP10 deubiquitinase. 47,000 tested, 1.1% active. inhibition, % at 20 µM. purified USP10, Ub-rhodamine fluorescence, 60 min. Q14694
USP8 block = inhibitors of human USP8 deubiquitinase | P40818 | purified USP8, Ub-rhodamine cleavage fluorescence, 30 min | inhibition, % at 20 µM | 47,000 tested, 4.2% active | AID 1645853
USP17 block = inhibitors of human USP17 deubiquitinase; A8MUK1; purified USP17, Ub-rhodamine cleavage fluorescence, 3 h; inhibition, % at 50 µM; 47,000 tested, 6.5% active; AID 1645855
USP28 block = blocks human USP28 ubiquitin-rhodamine cleavage | Q96RU2 | purified USP28, Ub-rhodamine cleavage fluorescence, 30 min | inhibition, % at 25 µM | 47,000 tested, 3% active | AID 1645857
Hits are given with their value. No stated cut-off is given here; in the data, active means inhibition above about 30%; inactive means the rest.

What do the screens show for `CSc1cccc(NC2c3ccccc3C(=O)N2c2ccccc2C)c1` (stereo not drawn)?
USP30 block: inactive; USP10 inh: inactive; USP8 block: inactive; USP17 block: inactive; USP28 block: 44

How did CCN1CCN(CCNC(=O)c2cc(-c3ccccn3)nc3ccccc23)CC1 do in these assays?
USP30 block: inactive; USP10 inh: inactive; USP8 block: inactive; USP17 block: inactive; USP28 block: inactive

How did CC(=O)c1ccc(N(C(=O)c2ccc(Cl)cc2)c2nc3ccccc3s2)cc1 do in these assays?
USP30 block: inactive; USP10 inh: inactive; USP8 block: inactive; USP17 block: inactive; USP28 block: inactive

Results for Cc1cccc(S(=O)(=O)Nc2ccc(-c3nc4ccc(C)cc4s3)cc2)c1 ?
USP30 block: inactive; USP10 inh: inactive; USP8 block: inactive; USP17 block: inactive; USP28 block: inactive

Results for COc1ccc(F)cc1S(=O)(=O)N1CCc2nc(N)c(C(=O)N3CCCC3)cc2C1 ?
USP30 block: inactive; USP10 inh: inactive; USP8 block: inactive; USP17 block: inactive; USP28 block: inactive

Results for Cc1ccc(Cl)cc1NC(=O)CCCn1cc([N+](=O)[O-])cn1 ?
USP30 block: inactive; USP10 inh: inactive; USP8 block: inactive; USP17 block: inactive; USP28 block: inactive

Results for COc1ccc(NC(=O)Cn2c(=O)n(CCCC(=O)NC3CCCC3)c(=O)c3cc(Cl)ccc32)c(OC)c1 ?
USP30 block: 31; USP10 inh: 31; USP8 block: inactive; USP17 block: inactive; USP28 block: inactive

What do the screens show for `Cc1nn(C)c(C)c1CC(=O)Nc1nnc(C2CCCCC2)s1`?
USP30 block: inactive; USP10 inh: inactive; USP8 block: inactive; USP17 block: inactive; USP28 block: 41

How did Cc1cccc(Nc2nc3c(S(=O)(=O)c4ccc(C(C)(C)C)cc4)nnn3c3ccccc23)c1C do in these assays?
USP30 block: inactive; USP10 inh: inactive; USP8 block: inactive; USP17 block: inactive; USP28 block: inactive

How did N#Cc1nc(-c2ccc(Cl)cc2)oc1NCc1ccccc1 do in these assays?
USP30 block: inactive; USP10 inh: inactive; USP8 block: inactive; USP17 block: inactive; USP28 block: inactive

Results for Cc1cc(-c2cnc(NCc3cccc(F)c3)nc2-c2ccco2)on1 ?
USP30 block: inactive; USP10 inh: inactive; USP8 block: inactive; USP17 block: 41; USP28 block: inactive

What do the screens show for `Cc1cccc(NC(=O)CCc2nc(-c3cccnc3)no2)c1`?
USP30 block: inactive; USP10 inh: inactive; USP8 block: inactive; USP17 block: inactive; USP28 block: inactive

Results for COc1ccccc1NC(=O)NCc1nnnn1-c1ccccc1 ?
USP30 block: 32; USP10 inh: inactive; USP8 block: inactive; USP17 block: inactive; USP28 block: inactive

Results for COc1ccc(CC(=O)Nc2ccccc2-c2nc3ccccc3[nH]2)cc1OC ?
USP30 block: 50.1; USP10 inh: inactive; USP8 block: inactive; USP17 block: 76.1; USP28 block: inactive

What do the screens show for `CC(=O)N1CCc2cc(S(=O)(=O)NC(Cc3ccccc3)C(=O)Nc3cccc(Cl)c3C)ccc21` (stereo not drawn)?
USP30 block: 67; USP10 inh: 55; USP8 block: 47; USP17 block: 36; USP28 block: 70

Results for O=C(Nc1ccc(Oc2cccnc2)cc1)c1ccc(Cl)cc1Cl ?
USP30 block: inactive; USP10 inh: inactive; USP8 block: inactive; USP17 block: inactive; USP28 block: inactive

How did Cc1ccc(C(=O)N2CCc3cc(-c4csc(NC(=O)CN(C)C5CCCCC5)n4)ccc32)cc1 do in these assays?
USP30 block: inactive; USP10 inh: inactive; USP8 block: 58; USP17 block: inactive; USP28 block: inactive

What do the screens show for `O=C(Nc1oc2ccccc2c(=O)c1-c1ccc2c(c1)OCO2)C1CCCCC1`?
USP30 block: inactive; USP10 inh: inactive; USP8 block: inactive; USP17 block: 83; USP28 block: inactive

Results for Cc1ccccc1CNC(=O)CN1C(=O)C2CCCN2C(=O)c2cccc(C)c21 (stereo not drawn) ?
USP30 block: 37; USP10 inh: inactive; USP8 block: inactive; USP17 block: inactive; USP28 block: inactive

Results for CC(C)Nc1nc(NCCN2CCOCC2)nc2c1cnn2C ?
USP30 block: inactive; USP10 inh: inactive; USP8 block: inactive; USP17 block: inactive; USP28 block: inactive

Results for O=C(CNS(=O)(=O)c1ccc(F)cc1)N1CCCC(c2nnc3ccccn23)C1 (stereo not drawn) ?
USP30 block: inactive; USP10 inh: inactive; USP8 block: 57.0; USP17 block: inactive; USP28 block: 51.3

Results for Cc1cc(N2CCCC2c2nc(C)cc(-c3nccn3C)n2)ncn1 (stereo not drawn) ?
USP30 block: inactive; USP10 inh: inactive; USP8 block: inactive; USP17 block: inactive; USP28 block: inactive
